High-throughput results deposited in PubChem BioAssay by National Center for Advancing Translational Sciences (NCATS).
ELG1 repair inh: inhibitors of ELG1-dependent DNA repair in HEK293T cells; HEK293T ELG1-luciferase reporter, luminescence, 16 h; DNA damage induced by 5-fluorouridine; Potency, µM (highest dose often 46.1 µM), hits mostly inhibitors; 2.3% of 330,000 active; also: nearly all actives have a fitted effect of over 55% in size
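HEK293T cells expressing luciferase-tagged ELG1 (2,000/well) received 5-Fluorouridine plus compound or DMSO for 16 hr at 37 °C. Luciferase was read by ONE-Glo luminescence after 30 min at room temperature.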
BRCA1 expr up: increases BRCA1 expression; 1.1% of 380,000 active; Potency, µM (highest dose often 46.1 µM), actives largely listed as activators; MCF7-BRCA1-FFLuc reporter, luminescence, 48 h; response scale: scaled: vehicle 0%, 10 µM genistein 100%; also: nearly all actives have a fitted effect of over 80% in size
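First, MCF7-BRCA1-FFLuc cells (2000/well) attach for 2 h; next, compounds are pin-added and incubated 48 h at 37 °C; finally, luciferase reagent is added and luminescence read after 15 min.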
Gal4-VP16 FLuc: Gal4-VP16 reporter inhibition counter-screen. 3.5% of 310,000 active. Drosophila S2 Gal4-VP16 UAS-luciferase, luminescence, 20 h. Potency, µM (highest dose often 53.6 µM), actives largely listed as inhibitors;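 also: Gal4-VP16 expression switched on by copper sulfate through the metallothionein promoter; nearly all actives have a fitted effect of over 50% in size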
p53 reactivation: mutant p53 re-activation in reporter cells; H1299 p53-A138V BP100-luciferase reporter, luminescence, 24 h; Potency, µM (top dose mostly 92.2 µM), most hits filed as activators; 0.063% of 320,000 active; also: nearly all actives have a fitted effect of over 45% in size
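p53-null H1299 cells stably carrying temperature-sensitive p53-A138V and a BP100-luciferase reporter were pinned with compounds (4-point, 1:5 series) and held 24 hrs at 37 deg C. Luminescence was read 10 min after detection reagent.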
RORg inh: blocks mouse ROR gamma transcriptional activity; 5.4% of 310,000 active; Drosophila S2 Gal4-RORgamma UAS-luciferase reporter, 20 h; P51450; Potency, µM (highest dose often 53.6 µM), most hits filed as inhibitors; also: nearly all actives have a fitted effect of over 60% in size
Target sequence (P51450 whole entry, looked up, the tested form may be a part): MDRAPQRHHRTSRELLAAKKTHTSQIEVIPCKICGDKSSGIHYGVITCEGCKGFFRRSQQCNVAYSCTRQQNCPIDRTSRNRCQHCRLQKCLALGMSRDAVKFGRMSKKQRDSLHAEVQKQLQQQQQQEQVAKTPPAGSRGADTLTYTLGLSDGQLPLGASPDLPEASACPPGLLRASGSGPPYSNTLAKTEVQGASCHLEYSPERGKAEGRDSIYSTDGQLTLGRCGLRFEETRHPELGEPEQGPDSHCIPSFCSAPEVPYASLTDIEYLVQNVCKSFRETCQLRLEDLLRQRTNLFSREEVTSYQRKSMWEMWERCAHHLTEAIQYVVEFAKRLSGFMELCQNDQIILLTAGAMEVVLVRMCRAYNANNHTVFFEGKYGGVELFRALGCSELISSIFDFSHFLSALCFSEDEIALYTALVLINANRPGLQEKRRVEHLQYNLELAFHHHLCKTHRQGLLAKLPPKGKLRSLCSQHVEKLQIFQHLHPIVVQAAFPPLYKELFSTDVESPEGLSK
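Stable Schneider cell line, Gal4 DNA-binding domain fused to ROR gamma, UAS-luciferase. Cmpd 1 hr RT → CuSO4 700 uM final → 20 hr RT → luciferase reagent 10 min → luminescence.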
Giardia killer: Giardia lamblia killing | 0.15% of 340,000 active | AID 540267 | Giardia lamblia trophozoite viability | activity change, % at 7.66 µM, hits read low; in the data active = activity change below about -80%; inconclusive = between about -30% and that limit;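 also: parasites exposed to compound for two days anaerobically before the ATP read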
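Luminescence from cellular ATP indicates surviving trophozoites (100 cells/well) following 48 hrs anaerobic compound treatment at 37 deg C; signal develops 15-30 min at room temperature.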
Each line names hits and unclear results; the compound was inactive in the other large screens. An excerpt weighted towards active compounds, which were near 7.6% of everything screened. Unless noted, calls follow the shape of the dose curve; as a rule, active = well fitted curve in the direction sought with a large enough effect; inconclusive = small, poorly fitted or top-dose-only effect, or another doubt; inactive = no such curve, though single readings can be large; an effect the other way counts as inactive or inconclusive.

CCOC(=O)c1c(NC(=O)/C=C/C(=O)O)sc(C)c1-c1ccc(C(C)(C)C)cc1	ELG1 repair inh 12µM, Gal4-VP16 FLuc inconclusive, RORg inh 11µM
O=C(NCCc1ccccc1)c1ccc(-c2cccnc2)c2ccoc12	BRCA1 expr up 7.1µM (no result: ELG1 repair inh, Gal4-VP16 FLuc, p53 reactivation, RORg inh, Giardia killer)
Cc1cc(C(=O)COC(=O)c2ccc[nH]c2=O)c(C)n1-c1ccccc1	ELG1 repair inh inconclusive, Gal4-VP16 FLuc 0.447µM, p53 reactivation inconclusive, RORg inh 12.6µM, Giardia killer inconclusive
Cc1ccc(C(=O)c2c3ccc([N+](=O)[O-])cc3[n+]([O-])n2CCCC(N)=O)cc1	Giardia killer inconclusive (no result: Gal4-VP16 FLuc, RORg inh)
Cc1cccc(NCc2nc3ccccc3n2Cc2ccccc2)c1	ELG1 repair inh inconclusive, Gal4-VP16 FLuc inconclusive, RORg inh 1µM
CCCCNC(=O)C1(C)CCCCN1C(=O)c1cccs1 (configuration not stated)	none (no result: ELG1 repair inh, Gal4-VP16 FLuc, p53 reactivation, RORg inh, Giardia killer)
CN(C)c1ncc2ncc(=O)n(C[C@H]3CCCO3)c2n1	none (no result: ELG1 repair inh, BRCA1 expr up, p53 reactivation, Giardia killer)
CCN1CCCc2cc(CN(CCN3CCOCC3)C(=S)Nc3ccc(C)cc3)ccc21	ELG1 repair inh inconclusive, RORg inh 3.5µM
COC(=O)/C(=C\Nc1ccc(OC)cc1)NC(=O)c1ccc(Cl)cc1Cl	none (no result: ELG1 repair inh, p53 reactivation)
COc1ccc(NS(=O)(=O)c2cc(NC(=O)c3ccco3)ccc2N2CCCCC2)cc1	ELG1 repair inh inconclusive, Gal4-VP16 FLuc 12.6µM, RORg inh inconclusive
O=C(c1ccccc1)n1c(=S)nc2ccccn21	ELG1 repair inh inconclusive, Gal4-VP16 FLuc inconclusive, RORg inh inconclusive (no result: p53 reactivation)
COc1ccc2cc(CCNC(=O)c3cc4ccccc4o3)c(=O)[nH]c2c1	none
O=C(CCN1CCN(C(c2ccccc2)c2ccccc2)CC1)N/N=C/c1ccc(O)cc1O	p53 reactivation inconclusive, RORg inh 14µM
COc1cccc(C=NNc2nc3ccccc3s2)c1OC	BRCA1 expr up inconclusive (no result: ELG1 repair inh, Gal4-VP16 FLuc, p53 reactivation, RORg inh)
O=C(Nc1ccc2c(c1)OCO2)c1cnc2n(c1=O)CCS2	ELG1 repair inh inconclusive, BRCA1 expr up 2.5µM, p53 reactivation inconclusive
CC1CC2OC(=O)C3(C)CCCC(C)(C23)C1(O)CCc1ccoc1 (configuration not stated)	ELG1 repair inh 14.6µM
Cc1nn(-c2cccc(C(F)(F)F)c2)c(Cl)c1/C=N/n1cnnc1	none
Oc1ccccc1/C=N/Nc1ncc(Br)cn1	ELG1 repair inh inconclusive, Gal4-VP16 FLuc inconclusive, p53 reactivation inconclusive
Cc1ccc(NC(=O)N2CCc3ccccc32)cc1	ELG1 repair inh inconclusive, Gal4-VP16 FLuc 10µM, RORg inh inconclusive, Giardia killer inconclusive (no result: p53 reactivation)
CCOC(=O)N1CCN(CC(O)COCc2ccc(OC)c(OC)c2)CC1 (configuration not stated)	none
Oc1ccc(N=Cc2ccc(O)c(O)c2)cc1	Gal4-VP16 FLuc 10µM, p53 reactivation inconclusive, RORg inh 4.47µM
CN(c1ccc(C(=O)Nc2ccc3c(c2)OCO3)cc1)S(C)(=O)=O	ELG1 repair inh inconclusive, BRCA1 expr up 6.31µM, Giardia killer inconclusive
CC(C)(C)OC(=O)N(Cc1ccccc1)Cc1cccc(OCc2cccc(NC(=O)c3ccccc3)c2)c1	none (no result: ELG1 repair inh, Gal4-VP16 FLuc, p53 reactivation, RORg inh)
N#Cc1cnc(SCC(=O)Nc2ccccc2C(F)(F)F)nc1N	Giardia killer inconclusive
COCCNC(=S)N/N=C(\C)c1ccc(-n2ccnc2)cc1	Gal4-VP16 FLuc 7.08µM, RORg inh 6.31µM
O=C(COC(=O)CCS(=O)(=O)c1ccc(Cl)cc1)NCCc1ccccc1	ELG1 repair inh inconclusive, RORg inh 5.6µM
C/C(=N\Nc1ncc(Cl)cc1Cl)c1ccc(OC(F)F)cc1	ELG1 repair inh inconclusive, Gal4-VP16 FLuc inconclusive, p53 reactivation inconclusive, RORg inh 11µM
COc1ccc(-c2nn(-c3ccccc3)cc2C(=O)NC(=S)N2CCOCC2)cc1OC	ELG1 repair inh 20.6µM (no result: Gal4-VP16 FLuc, RORg inh)
S=C(Nc1ccc(Cl)cc1)Nc1ccc2c(c1)OCCO2	ELG1 repair inh inconclusive, BRCA1 expr up 7.08µM, Gal4-VP16 FLuc inconclusive, p53 reactivation inconclusive, RORg inh inconclusive
CC(=O)N1CCc2c(sc3c2c(=O)n(-c2ccccc2)c(=O)n3CC(=O)c2ccc(Cl)cc2)C1	none (no result: ELG1 repair inh, Gal4-VP16 FLuc, p53 reactivation, RORg inh, Giardia killer)
O=[N+]([O-])c1ccc(Oc2ccc(S(=O)(=O)Nc3ccccc3)cc2)cc1	Gal4-VP16 FLuc inconclusive
COc1ccc(-n2c(=O)[nH]c3cc(C(=O)NCCc4ccc(Cl)cc4)ccc3c2=O)cc1OC	ELG1 repair inh inconclusive, RORg inh inconclusive
N=C1C(c2nc3ccccc3[nH]2)=C(O)CN1c1ccc(F)cc1	ELG1 repair inh inconclusive, RORg inh 5µM
Cc1ccc(-c2nc3n(n2)Cc2ccccc2-3)cc1	ELG1 repair inh inconclusive, Gal4-VP16 FLuc 10µM, RORg inh inconclusive, Giardia killer inconclusive (no result: p53 reactivation)
COc1ccc(Cl)cc1NC(=O)CN(C)C(=O)C1COc2ccccc2O1 (configuration not stated)	none (no result: Gal4-VP16 FLuc, RORg inh)
COc1ccc(C2(c3ccc(OC)cc3)NC(=O)N(CC(=O)Nc3ccc(N4CCOCC4)cc3)C2=O)cc1	ELG1 repair inh inconclusive (no result: Gal4-VP16 FLuc, RORg inh)
CCC(C)c1ccc(NC(=S)NCCn2cc(Br)cn2)cc1 (configuration not stated)	Gal4-VP16 FLuc 11µM, RORg inh 2.2µM
Cc1ccc(C(=O)Nc2ccc(N3CCN(C)CC3)cc2)cc1C	ELG1 repair inh inconclusive, Gal4-VP16 FLuc inconclusive, p53 reactivation inconclusive, RORg inh inconclusive
C=CCC1NS(=O)(=O)OCC1C(C)C (configuration not stated)	none
Cc1ccc(NC(=O)c2cc(-n3cnnc3)ccc2Cl)cc1	none
CC(=O)c1ccc(NCCC(=O)c2ccccc2)cc1	ELG1 repair inh inconclusive, BRCA1 expr up 11µM
CCCCc1cc(=O)oc2cc(C)cc(OC(C)C(=O)NCc3ccncc3)c12 (configuration not stated)	ELG1 repair inh inconclusive
O=c1[nH]c2ccc(NC(=S)Nc3ccccc3)cc2[nH]1	none
O=C(Nc1cccc(F)c1)C1CCCCC1	none (no result: Gal4-VP16 FLuc, RORg inh)
COCCn1c(/C=C/c2ccccc2)nc2ccccc21	ELG1 repair inh inconclusive, BRCA1 expr up inconclusive, Gal4-VP16 FLuc inconclusive, RORg inh 11.2µM
O=C(Cc1ccc(Cl)cc1)NN1C(=O)c2ccccc2C1=O	none
O=C(CSc1n[nH]c(=O)n1Cc1ccco1)N1CCOCC1	none
CC(=O)N1CCc2c(sc(NC(=O)c3ccc4c(c3)OCCO4)c2C#N)C1	ELG1 repair inh inconclusive
CC(=O)c1c(N2CCOCC2)[nH]c(-c2ccccc2)nc1=S	Gal4-VP16 FLuc 5µM, p53 reactivation inconclusive, RORg inh 1.1µM
CCOc1ccc(OCCCC(=O)NNC(=O)c2ccncc2)cc1	none (no result: Gal4-VP16 FLuc, RORg inh)
Cc1ccc(-n2c(-c3c(-c4ccccc4)noc3C)n[nH]c2=S)cc1	Gal4-VP16 FLuc 10µM, RORg inh 4.5µM
Cc1ccc(S(=O)(=O)NCC(=O)NCC(=O)N2CCN(c3ncccn3)CC2)cc1C	none
